Assay results: PubChem BioAssay (NCI)
This is part of a sample that, as a whole, favours compounds with a hit. Of some 83,000 tested, about 20% had one in any assay.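 Each cell line was grown in a 96-well plate and treated with one concentration of compound for 48 hours. Values below 10 were considered active.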 Unmarked numbers belong to inactive results. Active and inactive are the calls of the source.

Legend:
Experiment in all cases: NCI-60 one-dose screen, 48 h (100 = growth as untreated, 0 = no growth, -100 = all killed)
Details in all cases: 10 µM
[1] = tested on: RPMI-8226 leukemia
[2] = tested on: OVCAR-8 ovarian
[3] = tested on: OVCAR-5 ovarian
[4] = tested on: OVCAR-4 ovarian
[5] = tested on: SK-OV-3 ovarian
[6] = tested on: OVCAR-3 ovarian
[7] = tested on: NCI/ADR-RES ovarian
[8] = tested on: T-47D breast
[9] = tested on: MDA-MB-435 melanoma
[10] = tested on: SW-620 colon
[11] = tested on: MCF7 breast
[12] = tested on: HCT-116 colon
[13] = tested on: HCC-2998 colon
[14] = tested on: KM12 colon
[15] = tested on: IGROV1 ovarian
[16] = tested on: HS 578T breast
[17] = tested on: BT-549 breast

SMILES	growth [1]	growth [2]	growth [3]	growth [4]	growth [5] [%]	growth [6]	growth [7]	growth [8] [%]	growth [9]	growth [10] [%]	growth [11]	growth [12]	growth [13]	growth [14]	growth [15] [%]	growth [16]	growth [17] [%]
Nc1ccn(C2CC(O)C(CO)O2)c(=O)n1 (stereo not drawn)	112%	106%	92.4%	114%	105	123%	102%	103	107%	113	103%	109%	2.98% (active)	110%	–	–	–
c1ccc2c(-c3nc(N4CCOCC4)c4c5c(sc4n3)CCCCCC5)cccc2c1	112%	101%	103%	106%	111	–	109%	95	111%	108	91.8%	–	106%	109%	112	104%	97.9
CCOC(=O)CNC(=O)CCCCSc1ncnc2nc[nH]c12	107%	108%	90.1%	111%	115	112%	97.3%	100	110%	107	91.9%	101%	-18% (active)	108%	–	107%	–
Nc1c(C(=O)Nc2cccc(F)c2)sc2nc3c(cc12)C(=O)CCC3	43.1%	63.9%	38.2%	57.8%	25.6	–	13.3%	42.6	-43.8% (active)	31.1	–	29%	23.4%	28.9%	44.1	29.3%	48.4
Cc1ccc(S(=O)(=O)OCCN(CCOS(=O)(=O)c2ccc(C)cc2)c2c[nH]c(=O)[nH]c2=O)cc1	100%	103%	102%	97.9%	100	–	112%	100	103%	110	99.2%	108%	128%	116%	112	140%	112
COc1ccc(/C(=C2/O[C@@H]([C@H]3COC(C)(C)O3)[C@H]3OC(C)(C)O[C@@H]23)c2cc(OC)c(OC)c(OC)c2)cc1O	36.4%	96.1%	92.9%	106%	90.1	–	-10.5% (active)	115	-10.2% (active)	–	60.9%	78.1%	–	5.71% (active)	92.6	–	67.5
N=C1c2nc3n(c2C(=O)c2nc4n(c21)CCCC4)CCCC3	82.2%	91.5%	-57.8% (active)	96.2%	95	98.4%	85.7%	71.9	-82.5% (active)	23.7	-6.98% (active)	65.8%	87.3%	66.7%	–	-28.7% (active)	–
COc1cc(-c2cc(/C=C/C(=O)c3ccc4c(c3)OCO4)[nH]n2)cc(OC)c1OC	-11.6% (active)	76.6%	83.3%	76.6%	99.2	–	78.5%	40	31.2%	47.4	17.3%	31.4%	103%	18%	98.5	86.6%	60.9
O=C(Nc1nc2ccccc2s1)Nc1ccc([N+](=O)[O-])cc1Cl	36.9%	-26.4% (active)	105%	-45.6% (active)	63.9	–	14.4%	61.7	40.4%	95.6	74.3%	18.7%	76.1%	-32.4% (active)	–	70.7%	16.2
ClCCOCCn1cnc2c(Cl)nc(Cl)nc21	93.1%	62.7%	102%	–	97.4	58.8%	101%	80.9	80.7%	47.6	55.9%	-13.6% (active)	-90.2% (active)	92.5%	59	12.4%	102
CCc1ccc2c(c1)N(CCO)C1=C(C(=O)OC1)C2c1cc(OC)c(OC)c(OC)c1 (stereo not drawn)	18.3%	8.75% (active)	36.6%	48.6%	–	-57.6% (active)	-3.11% (active)	59.7	-69.9% (active)	23	19.4%	7.59% (active)	–	-29.6% (active)	10.1	–	19.8
O=C(c1cccs1)c1ccccc1Cc1ccccc1	100%	99%	124%	96.9%	–	–	103%	95	103%	104	102%	113%	114%	104%	99.2	106%	106
C[N+](C)(C)c1ncnc2nc[nH]c12	103%	102%	80.3%	103%	–	112%	94.1%	91.7	95.3%	120	–	97.3%	-10.1% (active)	110%	–	101%	–
COc1cc(-c2cc(C(=O)N3CCN(C(=O)c4ccccc4NCc4ccco4)CC3)nc3cc(-c4ccccc4)nn23)cc(OC)c1OC	21.3%	39.5%	64.1%	68.6%	–	-37.8% (active)	6.24% (active)	50.9	-34.6% (active)	14.2	16.3%	20%	66.3%	13.1%	23	36.5%	35.6
c1ccc([I+]c2ccccc2)cc1	46.7%	39.2%	85.2%	66%	–	62.7%	91.5%	76.8	68.9%	40.8	64%	31%	–	41.9%	45.6	116%	65.5
O=[P@@]1(c2ccccc2)O[C@H](COCc2ccccc2)[C@@H](OCc2ccccc2)[C@H](OCc2ccccc2)[C@H]1O	89.6%	45%	99.3%	–	38.7	59.5%	73.4%	72.8	95.6%	104	51%	69.8%	103%	98.1%	78.3	-10.7% (active)	56.9
Cc1ccc(CC#N)cc1C	134%	78.3%	88.8%	109%	–	–	106%	98.4	88.4%	109	–	–	103%	94.7%	74.9	173%	124
C(CCCC1=NCCO1)CCCC1=NCCO1	89.4%	106%	100%	109%	–	99.9%	104%	109	109%	99.4	102%	112%	–	103%	114	99.3%	103
CCCCCCCCCCCCC1C/C=C\CCCC(=O)O1 (stereo not drawn)	89.7%	104%	101%	–	95.5	107%	119%	91.2	105%	104	91.7%	105%	129%	112%	110	113%	127
O=C(Nc1ccncc1)C(=O)c1cn(S(=O)(=O)c2cc(Cl)cc(Cl)c2)c2ccccc12	57.1%	69.1%	89%	75.5%	–	59.7%	55.3%	56.8	8.83% (active)	64.9	43.9%	51.4%	65.7%	55.3%	57.6	69.6%	–
